According to PubChem BioAssay (EPA / NIEHS):
Active and inactive are the calls of the source. How the source made its calls: active means hit-call score of the fitted dose curve at least 0.9, where 1 is the maximum; inactive means score below 0.9.

Tests used:
Settings in all cases: mRNA level, 48 h; actives raise or lower the signal
[1] = read-out: CYP2C9 (gene 1559); experiment: LTEA_HepaRG_CYP2C9: Life Technologies and Expression Analysis (LTEA) Assay for CYP2C9 using HepaRG (AID 2283484)
Summary of the method: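 Eight-point concentration-response (highest 100 uM, half-log dilutions) in HepaRG cells for 48 h; CYP2C9 expression by qRT-PCR normalized to ACTB, GAPDH, POLR2A. Bidirectional fit, DMSO baseline.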

[2] = read-out: CYP2E1 (gene 1571); experiment: LTEA_HepaRG_CYP2E1: Life Technologies and Expression Analysis (LTEA) Assay for CYP2E1 using HepaRG (AID 2283485)
Summary of the method: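 CYP2E1 transcript measured by Fluidigm qRT-PCR against three housekeeping genes in human HepaRG cells treated 48 h (top 100 uM, half-log steps, 0.5% DMSO vehicle). Gain or loss fitted relative to DMSO baseline.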

[3] = read-out: CYP4A11 (gene 1579); experiment: LTEA_HepaRG_CYP4A11: Life Technologies and Expression Analysis (LTEA) Assay for CYP4A11 using HepaRG (AID 2283486)
Summary of the method: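 Readout is CYP4A11 mRNA induction or suppression (qRT-PCR, ACTB/GAPDH/POLR2A normalization) in human HepaRG cells after 48 h chemical treatment, concentrations to 100 uM in 0.5% DMSO, fitted bidirectionally against vehicle.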

[4] = read-out: Cytochrome P450 3A4 (Homo sapiens) (UniProt P08684); experiment: LTEA_HepaRG_CYP3A4: Life Technologies and Expression Analysis (LTEA) Assay for CYP3A4 using HepaRG (AID 2283487)
Summary of the method: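 In a human hepatic line (HepaRG), duplicate wells were treated 48 h with up to 100 uM chemical in half-log dilutions. Endpoint: CYP3A4 mRNA induction or loss relative to 0.5% DMSO vehicle, by qRT-PCR.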

[5] = read-out: DNA damage-inducible transcript 3 (DDIT3), DDIT3 (gene 1649); experiment: LTEA_HepaRG_DDIT3: Life Technologies and Expression Analysis (LTEA) Assay for DNA damage-inducible transcript 3 (DDIT3) using HepaRG (AID 2283488)
Summary of the method: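 DDIT3 transcript was quantified by qRT-PCR with ACTB/GAPDH/POLR2A normalization after 48 h chemical treatment of differentiated HepaRG cells in 0.5% DMSO. Dosing was eight-point, half-log, top 100 uM, duplicate wells. Curves fitted bidirectionally versus DMSO.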

[6] = read-out: Pro-epidermal growth factor (Homo sapiens) (UniProt P01133); experiment: LTEA_HepaRG_EGF: Life Technologies and Expression Analysis (LTEA) Assay for Epidermal growth factor (EGF) using HepaRG (AID 2283489)
Summary of the method: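 EGF expression changes in human HepaRG cells are scored by bidirectional fitting relative to 0.5% DMSO controls. Chemicals are tested at eight half-log concentrations up to 100 uM for 48 h in serum-free induction medium.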

[7] = read-out: Early growth response protein 1 (EGR1) transcription factor, EGR1 (gene 1958); experiment: LTEA_HepaRG_EGR1: Life Technologies and Expression Analysis (LTEA) Assay for Early growth response protein 1 (EGR1) transcription factor using HepaRG (AID 2283490)
Summary of the method: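 EGR1 expression change in human HepaRG after 48 h chemical exposure, assessed by housekeeping-normalized qRT-PCR; concentration-response up to 100 uM, fitted in both directions against DMSO controls.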

[8] = read-out: Ezrin (EZR), EZR (gene 7430); experiment: LTEA_HepaRG_EZR: Life Technologies and Expression Analysis (LTEA) Assay for Ezrin (EZR) using HepaRG (AID 2283491)
Summary of the method: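 Gain or loss of EZR mRNA is scored relative to 0.5% DMSO in human HepaRG cultures treated 48 h with test chemicals in duplicate, eight half-log concentrations from 100 uM.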

[9] = read-out: Cytochrome P450 3A7 (Homo sapiens) (UniProt P24462); experiment: LTEA_HepaRG_CYP3A7: Life Technologies and Expression Analysis (LTEA) Assay for CYP3A7 using HepaRG (AID 2283492)
Summary of the method: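 Cells were thawed, plated, cultured 48 h, then treated for a further 48 h with chemicals (eight-point half-log series from 100 uM, 0.5% DMSO). RNA was isolated and CYP3A7 expression quantified by qRT-PCR normalised to ACTB, GAPDH and POLR2A.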

[10] = read-out: CYP3A5 (gene 1577); experiment: LTEA_HepaRG_CYP3A5: Life Technologies and Expression Analysis (LTEA) Assay for CYP3A5 using HepaRG (AID 2283493)
Summary of the method: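 mRNA levels were quantified by qRT-PCR on Fluidigm arrays and normalized to three housekeeping genes. Differentiated HepaRG cells received 48 h exposure (top 100 uM, half-log steps, 0.5% DMSO vehicle, duplicate); bidirectional fitting versus DMSO.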

Measured: AC50

Cytochrome P450 3A4 (Homo sapiens), sequence (P08684 whole entry, looked up): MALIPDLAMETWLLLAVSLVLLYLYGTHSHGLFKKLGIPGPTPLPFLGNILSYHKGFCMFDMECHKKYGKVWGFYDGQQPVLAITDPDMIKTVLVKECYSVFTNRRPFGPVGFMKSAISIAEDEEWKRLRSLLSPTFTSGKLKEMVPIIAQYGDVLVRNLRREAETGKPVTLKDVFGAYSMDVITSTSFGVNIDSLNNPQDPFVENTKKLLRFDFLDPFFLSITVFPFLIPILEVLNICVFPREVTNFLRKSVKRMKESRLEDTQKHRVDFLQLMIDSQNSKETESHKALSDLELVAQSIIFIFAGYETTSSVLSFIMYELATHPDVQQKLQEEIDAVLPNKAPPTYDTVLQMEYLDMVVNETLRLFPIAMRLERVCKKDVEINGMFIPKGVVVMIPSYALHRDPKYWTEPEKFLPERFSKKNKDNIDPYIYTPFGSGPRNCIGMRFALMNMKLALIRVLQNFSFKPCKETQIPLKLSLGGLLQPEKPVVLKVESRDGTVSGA
Cytochrome P450 3A7 (Homo sapiens), sequence (P24462 whole entry, looked up): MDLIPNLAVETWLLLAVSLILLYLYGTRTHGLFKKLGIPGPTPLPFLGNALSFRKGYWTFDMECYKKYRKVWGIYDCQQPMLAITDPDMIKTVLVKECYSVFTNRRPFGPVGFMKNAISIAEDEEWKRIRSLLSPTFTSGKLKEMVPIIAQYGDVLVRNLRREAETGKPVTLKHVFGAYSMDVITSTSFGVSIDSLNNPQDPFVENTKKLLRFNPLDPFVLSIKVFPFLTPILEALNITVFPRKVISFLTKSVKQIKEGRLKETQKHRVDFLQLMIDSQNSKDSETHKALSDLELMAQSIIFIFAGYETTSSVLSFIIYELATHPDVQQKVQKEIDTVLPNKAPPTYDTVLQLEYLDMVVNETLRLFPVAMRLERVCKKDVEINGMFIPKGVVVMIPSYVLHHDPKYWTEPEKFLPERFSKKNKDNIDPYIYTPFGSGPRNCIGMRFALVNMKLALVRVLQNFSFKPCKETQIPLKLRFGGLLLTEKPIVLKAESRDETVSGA

CC(C)c1nnc2ccc(-c3ocnc3-c3cc(F)ccc3F)cn12
active: [1] 71.7 µM | [2] 22.2 µM | [3] 33.6 µM | [4] 1.42 µM | [5] 80.1 µM | [7] 12.3 µM | [8] 2.38 µM | [9] 81.6 µM
inactive: [6] | [10]

c1ccc2cc3ccccc3cc2c1
active: [2] 50 µM | [9] 13.2 µM
inactive: all other assays above

OCc1ccccc1
inactive: all assays above

O=C(NO)C1(NS(=O)(=O)c2ccc(Oc3ccc(F)cc3)cc2)CCOCC1
active: [2] 54.4 µM | [3] 71 µM | [4] 4.48 µM | [5] 77.8 µM
inactive: all other assays above

C[C@@H](Oc1ccc(CNC(=O)c2cccnc2Oc2ccc3c(c2)OCO3)c(F)c1)C(=O)O
active: [3] 28.5 µM
inactive: all other assays above

C=CCc1cc(S(=O)(=O)c2ccc(O)c(CC=C)c2)ccc1O
active: [1] 93 µM | [2] 86.3 µM | [3] 94.4 µM | [4] 80.4 µM | [5] 84.9 µM | [9] 76.8 µM | [10] 9.92 µM
inactive: [6] | [7] | [8]

O=S1(=O)CCCO1
inactive: all assays above

CNC(C)=O
inactive: all assays above

OC(Cn1cncn1)(Cn1cncn1)c1ccc(F)cc1F
inactive: all assays above

Cc1ncc([C@@H](CCCCCCc2ccc3c(n2)NCCC3)CC(=O)O)cn1
active: [2] 50 µM | [3] 15.7 µM | [4] 31 µM
inactive: all other assays above

CCCOc1ccc(S(=O)(=O)N2CCN(CC)CC2)cc1-c1nc2c(CC)n(Cc3ccccn3)nc2c(=O)[nH]1
active: [2] 4.54 µM | [3] 30.9 µM | [4] 2.11 µM | [5] 69.6 µM | [9] 1.22 µM
inactive: all other assays above

CC[C@H](C)C(=O)O[C@H]1C[C@H](O)C=C2C=C[C@H](C)[C@H](CC[C@@H](O)C[C@@H](O)CC(=O)O)[C@H]21
active: [2] 50 µM
inactive: all other assays above

Cc1nc(-c2ccccn2)ncc1C(=O)Nn1cc(C)c2cc(F)ccc21
active: [1] 75.6 µM | [2] 24.3 µM | [3] 59.4 µM | [4] 1.57 µM | [9] 0.945 µM
inactive: all other assays above

CCOC(N)=O
inactive: all assays above

O=C(O)c1cccc(C[C@@H]2COc3ccc(OCc4nc5cc(F)ccc5s4)cc3[C@@H]2O)c1
active: [1] 81.6 µM | [2] 71.7 µM | [3] 85.9 µM | [4] 78.2 µM | [9] 82.2 µM
inactive: [5] | [6] | [7] | [8] | [10]

CCCCCCCCCC
inactive: all assays above
